Bioassay records as filed in PubChem.
KCNH2 3.1 inh: inhibitors of human KCNH2 3.1 potassium channel isoform | U2OS KCNH2 3.1, thallium flux FluxOr; stronger effect = lower value | activity change, % (tested at about 1.8 µM) | actives 0.95% (n = 340,000) | AID 720553;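 active = maximum activity change below -70%; inconclusive = maximum activity change from -70% to -50%; inactive = maximum activity change above -50%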;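 also: thallium influx rate constant from kinetic fluorescence after stimulation buffer; % is scaled to controls: 0 for no effect and ±100 for the full control effect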
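Channel expression came from 3.1 mutant virus (1.77 x 10^8 /mL) applied to suspended U2OS cells for 4 h. Flux was tracked with FluxOr dye plus Red40 quencher, and kinetic rate constants normalized to controls.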
ALOX12 inh: ALOX12 (human) lipoxygenase inhibition; purified 12hLO, xylenol orange hydroperoxide absorbance; Potency, µM (doses to about 108 µM), inactives show at the top dose activity change, negative = inhibition, hits mostly inhibitors; actives 1.1% (n = 580,000); also: potency is read from the fitted curve at half-maximal effect; % is scaled to controls: 0 for no effect and ±100 for the full control effect
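Purified human 12hLO at 150 nM in 25 mM Hepes, 0.01% Triton X-100, pH 7.0, preincubated 15 min at room temperature with compound. Reaction started with 40 uM arachidonic acid, 30 min at room temperature. Hydroperoxide measured by Fe-xylenol orange, 573/405 nm absorbance ratio.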
KCNH2 WT inh: inhibitors of human wildtype KCNH2 potassium channel; actives 0.37% (n = 340,000); AID 720551; Q12809; activity change, % at 1.84 µM; U2OS, BacMam KCNH2, thallium flux FluxOr; stronger effect = lower value;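 active = maximum activity change below -70%; inconclusive = maximum activity change between -70% and -50%; inactive = maximum activity change above -50%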; also: % is scaled to controls: 0 for no effect and ±100 for the full control effect
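U2OS cells were transduced with wild-type KCNH2 virus (2.03 x 10^8 / mL) for 4 h at room temperature, then cultured overnight at 37 C. Thallium flux was read with FluxOr dye. Rate constants were normalized to DMSO controls.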
A-T KAP1 phos: potential ataxia-telangiectasia treatments restoring KAP-1 phosphorylation | actives 0.19% (n = 320,000) | AID 485349 | Potency, µM (highest dose often 57.5 µM), inactives show at the top dose activation, most hits filed as activators | F2112 A-T fibroblasts, KAP-1 phosphorylation AlphaLISA; neocarzinostatin DNA damage 30 min before lysis; also: potency is read from the fitted curve at half-maximal effect; % of control where 0% means no effect; nearly all actives have a fitted effect of over 45% in size
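hTERT-immortalized A-T patient fibroblasts (F2112), 500 cells/well in OPTI-MEM, 1% FBS, got compounds for 60 min, then NCS for 30 min at 37C. Lysates were then assayed for phospho-KAP-1 by AlphaLISA (anti-pKAP1 donor, anti-KAP1 acceptor beads), 6 hr at 25C.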
* = called active by the depositor; i = inactive; ? = inconclusive; · = no result shown; + = active, no number; ! = repeats disagree; [ ] = another dose, or the depositor's remark. Sampled rows, rich in hits. Any-hit rate of the full collection: about 1.8%. Unless noted, calls follow the shape of the dose curve; as a rule, active = well fitted curve in the direction sought with a large enough effect; inconclusive = small, poorly fitted or top-dose-only effect, or another doubt; inactive = no such curve, though single readings can be large; an effect the other way counts as inactive or inconclusive.

SMILES	KCNH2 3.1 inh	ALOX12 inh	KCNH2 WT inh	A-T KAP1 phos
O=C(c1cc(O)c(O)c([N+](=O)[O-])c1)c1ccccc1F	11.0	?	-14.0	-6.9%
O=C1CC(c2cccc(F)c2F)c2c(n3c(nc4ccccc43)[nH]c2=O)N1 (centres undefined)	·	-2.4%	·	·
CC(C)(O)C1CCCN(C(=O)c2cc(COc3cccc(F)c3)[nH]n2)C1 (centres undefined)	·	30.8%	·	·
Cc1ccsc1CN1CCCN(S(C)(=O)=O)C(c2ccccc2)CC(=O)NCC1 (centres undefined)	·	4.1%	·	·
CN1c2ccccc2C(O)=C(C(=S)Nc2ccccc2)S1(=O)=O	-2.5	?	-0.5	-9.2%
CCC(CC)NC(=O)Nc1ccccc1C(F)(F)F	-18.3	0.0%	-111.6*	5.3%
CCCN(c1ccc(OCC)cc1)c1ncnc2nc[nH]c12	-90.3*	-4.7%	-8.3	2.4%
COc1cc(/C=C(/C#N)C(=O)Nc2cccc3ncccc23)cc(OC)c1OC	·	15.8µM*	·	·
Cc1ccc(CCN2CCC3(Cc4ccccc4CN([S+](C)(=O)[O-])C3)C2)cc1 (centres undefined)	·	7.08µM*	·	·
COc1ccc(-c2cc(C(=O)NNC(=S)NC(=O)c3c(-c4ccccc4)noc3C)[nH]n2)cc1	-2.5	11.2µM*	14.5	-0.3%
Cc1ccc(S(=O)(=O)N2CCN(C(=O)C3CC(=O)N(c4ccc5c(c4)OCCO5)C3)CC2)cc1 (centres undefined)	-12.4	-13.3%	-8.8	-13.1%
CN(Cc1ccsc1)C(=O)c1ccc(C#N)cc1	·	-20.6%	·	·
O=C(CSc1nnc(C2CC2)n1Cc1ccco1)NCC(F)(F)F	-11.1	-4.4%	0.1	-0.9%
Nc1ccc(C(=O)OCCc2ccccc2)cc1	9.7	-5.5%	5.7	7.9%
CC(C)Cn1c(CN2CCN(C)C(CCO)C2)nc2ccccc21 (centres undefined)	0.8	29.1%	9.1	0.3%
Cc1ccc(NC(=O)N2CCC(C(=O)c3ccc(F)cc3)CC2)cc1	15.9	-12.5%	0.6	-1.6%
Cc1noc(C)c1-c1nccc(-n2ccnc2)n1	·	44.7µM*	·	·
COc1ccccc1/C=C/CN1CCCC(CCC(=O)Nc2ccccc2F)C1 (centres undefined)	·	0.1%	·	·
COc1ccc(/C=C/C(=O)NC(=S)NNC(=O)c2c(-c3ccccc3)noc2C)cc1	1.5	?	-29.7	-3.5%
Cc1ccc(C)c(/C(O)=C2\C(=O)C(=O)N(c3nnc(C)s3)C2c2ccc(C(C)C)cc2)c1 (centres undefined)	·	44.7µM*	·	·
COc1ccc2nc(N3C(=O)C(O)=C(C(=O)c4ccco4)C3c3ccc(OC)c(OC)c3)sc2c1 (centres undefined)	-14.1	39.8µM*	-3.5	·
O[C@H]1C[C@H](c2ccc(Cl)cc2)N(Cc2cccs2)C[C@@H]1n1cc(-c2ccc(F)cc2)nn1	-3.4	35.5µM*	2.9	·
Cc1c(NC2=NC3(CCCCC3)Cc3ccccc32)c(=O)n(C)n1-c1ccccc1	-194.2*	1.5%	-171.6*	2.5%
CCSc1nc2c(c(=O)[nH]1)C(c1ccc(C)cc1)C1=C(CCCC1=O)N2 (centres undefined)	-1.9	-3.6%	-4.8	-2.6%
CCOc1cc(OCC)cc(C(=O)NCCN2CCC(n3c(=O)[nH]c4ccccc43)CC2)c1	·	-28.5%	·	·
SMILES	KCNH2 3.1 inh	ALOX12 inh	KCNH2 WT inh	A-T KAP1 phos
Cn1c(CCN2CCN(c3ccccn3)CC2)nc2cc(NS(=O)(=O)c3ccc(Cl)cc3)ccc21	-103.5*	-16.5%	-80.2*	-1.9%
CCCCOc1ccc(C(=O)N/C(=C/C=C/c2ccccc2)C(=O)NCCCO)cc1	-7.3	?	-1.0	1.9%
O=C(N/N=C/c1cc([N+](=O)[O-])ccc1Cl)c1cnccn1	-188.4*	?	-144.0*	-0.1%
Cn1c(=N)n(CC(=O)c2ccccc2)c2ccccc21	0.7	0.0%	6.1	5.1%
COc1ccc(C)cc1NC(=O)C(C)Oc1ccc(C#N)cc1OC (centres undefined)	·	-38.3%	·	·
Cc1ccc(NS(=O)(=O)c2cc([N+](=O)[O-])ccc2NN)c(C)c1	·	39.8µM*	·	·
CCC(C)NC(=O)c1ccc(CNC(=O)C2CCCC2)cc1 (centres undefined)	·	-4.8%	·	·
COC(=O)CSc1n[nH]c(=S)s1	-6.7	?	i	-14.4%
O=C(CSc1nc2ccccc2s1)Nc1cc(S(=O)(=O)N2CCOCC2)ccc1O	·	22.4µM*	-11.2	3.4%
O=c1cc(-c2ccccn2)oc2c(NCc3ccc(F)cc3)nccc12	·	1.4%[176 µM]	·	·
CCCc1c(C)[nH]c2ccc(C(=O)O)cc2c1=S	4.1	1.5%	-82.1*	30.3%
COc1ccc(C[C@@H]2CN3C(=NC[C@@H]3C)N2C[C@H](C)NC(=O)CCC2CCCCC2)cc1	-84.3*	-12.6%	-129.5*	-11.3%
CCc1nn(-c2ccccc2)c(Oc2cccc(C)c2)c1CCC(=O)N1CCOCC1	·	7.2%	·	·
O=[N+]([O-])c1ccc(OCCN2CCNCC2)cc1	-74.1*	?	-38.4	1.6%
COc1ccc(C2=C(O)C(=O)N(Cc3ccc(C)cc3)C2c2ccc(F)cc2)cc1 (centres undefined)	·	17.8µM*	·	·
